# Assay outcomes: PubChem, National Center for Advancing Translational Sciences (NCATS)
# An excerpt weighted towards active compounds, which were near 4.6% of everything screened.
# D1 PAM: human D1 dopamine receptor positive modulation; P21728; actives 0.036% (n = 360,000); HEK293 TREx D1 cells, calcium flux, dopamine EC20 potentiation; AID 504651; potentiation, % at 10 µM; in the data active = potentiation above about 30%; also: 0% is about no effect
# TRHR ag: activates the human TRH receptor; P34981; activation, % at 2 µM; TRHR cells, calcium flux fluo-8, FDSS agonist mode; actives 0.18% (n = 360,000); also: 0% is about no effect
# Target sequence (P34981 whole entry, looked up): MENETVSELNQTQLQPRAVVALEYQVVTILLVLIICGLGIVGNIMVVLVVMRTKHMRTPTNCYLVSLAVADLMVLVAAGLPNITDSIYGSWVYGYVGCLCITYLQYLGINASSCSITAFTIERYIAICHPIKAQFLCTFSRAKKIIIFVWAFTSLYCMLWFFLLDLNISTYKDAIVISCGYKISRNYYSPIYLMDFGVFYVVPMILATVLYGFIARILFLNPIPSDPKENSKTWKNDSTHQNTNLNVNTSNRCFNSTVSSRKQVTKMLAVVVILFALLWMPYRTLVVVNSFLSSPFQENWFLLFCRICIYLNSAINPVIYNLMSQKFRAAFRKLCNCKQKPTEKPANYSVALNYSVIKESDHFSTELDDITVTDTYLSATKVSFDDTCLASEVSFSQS
#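 Steps: seed TRHR cells overnight; add fluo-8 no-wash Ca dye, RT 30 min–1.5 h; record 10 s baseline; pin-transfer compounds; monitor fluorescence 1 cycle/s for the agonist window. Calcium increases flag candidate agonists.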
# D1 antagonist: antagonists of human D1 dopamine receptor. P21728. HEK293 TREx D1 cells, calcium flux, dopamine EC80; active compounds read low. activity change, negative = inhibition, % at 10 µM. actives 3.2% (n = 360,000); in the data active = activity change below about -30%; also: % is scaled to controls: 0 for no effect and ±100 for the full control effect
#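 Allosteric or orthosteric antagonism assessed as attenuation of the calcium response to EC80 dopamine, added 180 s after compound, in induced HEK293 Trex D1 cells loaded with no-wash calcium dye.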
# TRHR PAM: TRH receptor (human) allosteric enhancement. P34981. TRHR cells, fluo-8 calcium fluorescence, EC20 TRH enhancement. enhancement, % at 2 µM. actives 0.66% (n = 360,000). AID 493056; in the data active = enhancement above about 30%; also: 0% is about no effect
#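 Enhancer read-out: after compound pinning and an initial kinetic agonist-mode read, an EC20 of TRH (10 nM final) was injected and fluo-8 calcium signal (Ex 480/Em 530) followed at 1 s/cycle for 100 cycles in TRHR-expressing cells.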
# D1 ag: agonists of human D1 dopamine receptor | P21728 | HEK293 T-REx D1 cells, calcium flux, agonist mode | activation, % at 2 µM | actives 1% (n = 360,000) | AID 504660; also: 0% is about no effect
#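 Inducible HEK293 T-REx D1 cells, force-coupled to calcium signalling, were plated at 4000 cells/well with tetracycline and held overnight at 30 C. After no-wash calcium dye loading, compound-evoked calcium rise over 180 s flagged agonists.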
# * hit, by the source's call; . = no result shown; ! = repeats disagree. Rule as the data show it, unless noted: active = activation above about 30%; inactive = the rest.
SMILES,D1 PAM,TRHR ag,D1 antagonist,TRHR PAM,D1 ag
Cc1ccccc1-n1c(/C=C/c2c(C)[nH]c3ccccc23)nc2ccccc2c1=O,0,4,7,0,10
O=c1c2ccccc2nc(/C=C/c2ccccc2F)n1-c1ccccc1O,-4,3,9,0,11
CC(C)[C@H]1C(=O)O[C@H](C(C)C)C(=O)N(C)[C@@H](C(C)C)C(=O)O[C@H](C(C)C)C(=O)N(C)[C@@H](C(C)C)C(=O)O[C@H](C(C)C)C(=O)N1C,-3,3,-33*,-10,53*
Nc1cc(N2CCNCC2)c([N+](=O)[O-])cc1Cl,-15,0,-42*,4,3
COc1ccc(C(=O)C2CCCN(Cc3ccc(F)cc3F)C2)cc1F (stereo not given),-3,0,-32*,-10,3
COC(=O)C1=C(c2cccc(OCc3ccccc3)c2)C[C@@H]2CC[C@H]1N2C(=O)NCc1cccc(C(F)(F)F)c1,-7,1,.,-4,8
CCC(=O)Nc1ccccc1,2,0,4,-3,1
Cc1ccc(OCC(=O)Nc2ccc(Cl)cc2C(=O)c2ccccc2)cc1C,-1,0,-11,16,-1
COc1cc2[nH]c(=O)n(-c3ccc(C)cc3)c(=O)c2cc1OC,1,0,-44*!,2,1
Cc1ccc(OCC(=O)N2CCN(CCc3ccncc3)CC2)cc1C,-1,0,-6,-1,1
COC(=O)C1=C(c2ccc(C(C)=O)cc2)C[C@@H]2CC[C@H]1N2C,2,0,7,1,1
COC(=O)C1=C(c2ccc(F)cc2OCc2ccccc2)C[C@@H]2CC[C@H]1N2C(=O)N1CCC(O)CC1,-1,0,19,37*,4
CN1C[C@H](CO)C[C@@H]2c3cccc4[nH]cc(c34)C[C@H]21,-7,0,-42*,1,1
O=C(COc1ccccc1Cl)N1CCN(CCc2ccccn2)CC1,0,-1,5,17,13
NCCc1c[nH]c2ccc(C(N)=O)cc12,-6,0,35,-3,2
CC1(C)CN=C(Nc2ccc(F)c(Cl)c2)S1,5,5,2,-2,34*
COc1cc(/C=C/c2nc3ccccc3c(=O)n2-c2ccccc2O)ccc1O,-5,36*,4,10,49*
Cc1ccc(OCC(=O)N2CCN(Cc3ccc4c(c3)OCO4)CC2)cc1C,-3,0,0,-3,1
COc1ccc(CNCCc2cccc(F)c2)c2ccccc12,4,2,29,18,37*
CCc1ccc(CNCCc2ccc(F)cc2)cc1,-7,-1,-11,10,62*
C=C1CC[C@@]2(O)[C@H]3Cc4ccc(O)c5c4[C@@]2(CCN3CC2CC2)[C@H]1O5,1,0,-15,-8,1
C/C(=N\N1CCCCCC1)c1c(O)n(-c2ccc(C)cc2)c(=O)[nH]c1=O,-4,0,-40*,2,3
C[n+]1c(-c2ccccc2)c2cc(N)ccc2c2ccc(N)cc21,-6,5,1,-6,27
NC(N)=N/N=C/c1ccc(N(c2ccccc2)c2ccccc2)cc1,15,1,85,11,17
Nc1c(C(=O)NCCN2CCOCC2)c2nc3ccccc3nc2n1Cc1ccco1,-3,2,-42*,-4,4
SMILES,D1 PAM,TRHR ag,D1 antagonist,TRHR PAM,D1 ag
Nc1ccc2ccc3cccc[n+]3c2c1,12,65*,-26,9,131*
c1ccc(CNc2c3c(nc4ccccc24)CCC3)cc1,-20,0,-50*,8,22
CC1(C)CN=C(Nc2ccc(F)c(F)c2)S1,.,10,-8,-3,20
O=c1c2ccccc2nc(/C=C\c2ccccc2F)n1-c1ccc(O)cc1,-1,0,-6,2,-2
O=C(c1cc(F)ccc1F)C1CCCN(Cc2cc(Cl)ccc2O)C1 (stereo not given),-11,0,1,34*,1
COC(=O)C1=C(c2ccccc2OCc2ccccc2)C[C@@H]2CC[C@H]1N2C(=O)NCCOc1ccc(OC)cc1,-5,1,-38*,-4,2
O=C1NC(=O)C(=Cc2ccc(N3CCOCC3)o2)C(=O)N1,-3,7,9,1,8
OC(c1cccc(Cl)c1)(c1cccc(Cl)c1)C1CN2CCC1CC2 (stereo not given),-4,7,-35*,0,52*
COC(=O)C1=C(c2ccc(F)cc2OCc2ccccc2)C[C@@H]2CC[C@H]1N2C(=O)NCCc1ccc(F)cc1,-6,1,-32*,-4,5
O=C(Nc1ccc(Br)cc1C(=O)c1ccccc1Cl)c1ccc(Br)cc1,0,1,3,-2,4
CCNCCNc1ccc([N+](=O)[O-])c2cccnc12,-6,0,-5,1,2
O=C(c1cc(F)ccc1F)C1CCCN(Cc2ccc3nonc3c2)C1 (stereo not given),6,-1,-31*,11,0
COC(=O)C1=C(c2ccc(F)cc2F)C[C@@H]2CC[C@H]1N2C(=O)N1CCC(O)(c2ccc(Cl)cc2)CC1,-3,0,-46*,0,5
CCCc1nc(SC)ncc1C(=O)Nc1ccc(Cl)cc1C(=O)c1ccccc1,-1,0,10,-5,1
Cc1c(O)ccc(C(=O)CN2CC(C)OC(C)C2)c1O (stereo not given),-4,0,-40*,-8,2
CCN(CC)S(=O)(=O)c1ccc(NN=C(C#N)C#N)cc1,-4,1,-8,-3,37*
Cc1ccc(-n2c(/C=C/c3cc(Br)cs3)nc3ccccc3c2=O)cc1,0,1,2,0,-1
O=C(OCC(=O)c1ccc([N+](=O)[O-])cc1)/C(=C/c1ccc(Cl)cc1)NC(=O)c1ccccc1,2,-3,-34*,-5,3
O=c1[nH]c(O)c(/C=C2/C=CC(c3cc(Cl)ccc3Cl)=N2)c(=O)[nH]1,6,26,-7,-16,73*
CCCC12CN3CC(C)(CN(C1)C3c1ccccn1)C2=O (stereo not given),3,1,-1,6,1
Cc1c2ccncc2c(C)c2c1[nH]c1ccccc12,-2,25,-24,-11,33*
Clc1ccc(CNC2CN3CCC2CC3)cc1 (stereo not given),-8,0,-75*,2,4
Cc1ccc(NC(=O)CN2C(=O)CN=C(c3ccccc3)c3ccccc32)c(C)c1,2,-1,-1,3,-1
CN(CCOc1ccc(C=C2C(=O)NC(=O)NC2=O)cc1)c1ccccn1,-3,0,25,6,6
Cc1cccc(CSc2nc3c(cc2C#N)CN(C)CC3)c1,-3,1,-4,-2,1
Cc1c(C=O)c2ccccc2n1Cc1ccccc1,2,-1,-6,-1,3
CC(Cc1ccccc1Sc1ccc(O)cc1)N(C)C (stereo not given),-22,0,-48*,2,15
N#Cc1cc2c(nc1SCC(=O)Nc1ccc(Cl)c(C(F)(F)F)c1)C1CCN2CC1,-4,0,-11,-6,4
